Source: PubChem BioAssay AID1159580 (chemical genetic matrix, 2015)
The campaign covered roughly 5,500 compounds. About 2,000 (36%) were called active. Inconclusive results (about 18%) are left out. Cut-off read from the data, not from the text of the source: active = normalized growth mostly below about 0.91 (no sharp cut-off); inconclusive = no clear call, values can overlap the other calls; inactive = mostly above about 0.92. The list shows a part of the results.

Test: chemical genetic growth profiling, strain panel (AID 1159580);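 note: tested at 20 µM; growth read once vehicle control cultures reached saturation at 30 °C; 1 = growth at the plate median or of vehicle wells; lower values mean less growth of the strain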
Conditions: S. cerevisiae deletion strains, growth OD

Measured: normalized growth

CN(CCOc1ccc(C[C@H](Nc2ccccc2C(=O)c2ccccc2)C(=O)O)cc1)c1ccccn1
inactive: locus YAL013W, strain DEP1, active compounds read low 0.992 | locus YAL040C, strain CLN3, active compounds read low 1.09 | locus YCL061C, strain MRC1 (second series), active compounds read low 0.999 | locus YDR363W, strain ESC2, active compounds read low 0.994 | locus YER002W, strain NOP16, active compounds read low 1 | locus YGR078C, strain PAC10, active compounds read low 1.02 | locus YMR263W, strain SAP30, active compounds read low 1 | locus YMR307W, strain GAS1, active compounds read low 0.996 | locus YNL175C, strain NOP13, active compounds read low 1 | locus YNL197C, strain WHI3, active compounds read low 0.994 | locus YNL224C, strain SQS1, active compounds read low 0.992 | locus YOR083W, strain WHI5 (second series), active compounds read low 1.1 | locus YPL055C, strain LGE1, active compounds read low 1
